# Screens from PubChem BioAssay.
# This is a sample that favours compounds with a hit; in the whole collection about 4% have one here.
# Peg3 promoter = reduces Peg3 promoter-driven luciferase expression in HeLa | HeLa PEG-Prom luciferase reporter, luminescence, overnight | inhibition, % at 20 µM | 1.7% of 360,000 active;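 active means inhibition of at least 50% at 20 µM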
# CF NFkB inh = inhibitors of cystic fibrosis induced NF-kB | KKLEB NF-kB-GFP reporter, PAF-induced, GFP fluorescence overnight | inhibition, % at 5 µM | 0.86% of 360,000 active | AID 588850;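 active means at least 50% inhibition at 5 µM, scaled per plate between neutral and stimulator controls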;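 further: PAF is a Pseudomonas aeruginosa culture filtrate used as stimulus; plate controls were PAF-stimulated DMSO wells for no effect and unstimulated DMSO wells for full effect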
# TROY NFkB inh = blocks TROY-dependent signaling in reporter cells. Q293 LMP1-TROYcd NF-kB luciferase reporter, 4 h. inhibition, % at 10 µM. 0.98% of 360,000 active;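 active means compounds whose plate-normalised and pattern-corrected inhibition of the luciferase reporter signal at the single screening dose is 50% or more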
# TWEAK-Fn14 inh = TWEAK-Fn14 signaling inhibition; TWEAK-stimulated Fn14 reporter cells, luciferase luminescence, 8 h; inhibition, % at 10 µM; 2% of 360,000 active; in the data active means inhibition above about 50%
# KKLEB tox = reduces viability of KKLEB cystic fibrosis airway cells | KKLEB CF airway cells viability, ATPlite luminescence, overnight; hits give low values; cells stimulated with P. aeruginosa culture filtrate | activity change (cytotoxicity), % at 5 µM | 0.36% of 360,000 active;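 active means corrected activity change at or below -50% at 5 µM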
# HIF-2a block = blocks HIF-2a reporter activity | inhibition, % at 18.8 µM | 786-0 RCC cells HIF-2a reporter, luciferase luminescence, overnight | 0.72% of 360,000 active;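 active means inhibition of the luminescence signal of 40% or more relative to plate controls, in a single-dose primary screen at 18.75 µM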
# CF NFkB conf = CF NF-kB inhibition confirmation, single concentration; shares compounds with CF NFkB inh; 64% of 1,300 active; KKLEB CF airway cells, PAF-induced NF-kB-GFP fluorescence, overnight; AID 602472; inhibition, % at 5 µM; in the data active means inhibition above about 40%;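 further: stimulus PAF is a Pseudomonas aeruginosa filtrate and not platelet activating factor; plate controls were DMSO wells with stimulus for no effect and unstimulated DMSO wells for full effect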
# Mdm2-MdmX confirm = Mdm2/MdmX (human) interaction inhibition, confirmed. AID 504601. 99% of 740 active. inhibition, % at 8 µM. SaOS-2 split-luciferase Mdm2/MdmX complementation, luminescence. shares compounds with HIF-2a block;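 active means mean inhibition of the luminescence signal across two replicates at or above 26 percent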
# Target sequence (O15151 whole entry, looked up): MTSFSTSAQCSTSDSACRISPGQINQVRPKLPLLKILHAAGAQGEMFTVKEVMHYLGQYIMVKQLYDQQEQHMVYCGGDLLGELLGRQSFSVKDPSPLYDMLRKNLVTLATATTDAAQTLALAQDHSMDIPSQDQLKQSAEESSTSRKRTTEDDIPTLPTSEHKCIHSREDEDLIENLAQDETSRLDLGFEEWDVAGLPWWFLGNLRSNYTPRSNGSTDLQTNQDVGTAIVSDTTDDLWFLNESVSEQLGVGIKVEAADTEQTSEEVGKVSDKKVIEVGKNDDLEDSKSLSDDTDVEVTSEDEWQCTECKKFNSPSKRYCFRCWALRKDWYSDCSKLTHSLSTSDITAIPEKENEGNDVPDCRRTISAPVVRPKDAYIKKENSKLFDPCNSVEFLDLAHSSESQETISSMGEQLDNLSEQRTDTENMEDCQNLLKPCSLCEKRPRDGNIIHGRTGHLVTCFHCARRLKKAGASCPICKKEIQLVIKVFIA
# Target sequence (Q00987 whole entry, looked up): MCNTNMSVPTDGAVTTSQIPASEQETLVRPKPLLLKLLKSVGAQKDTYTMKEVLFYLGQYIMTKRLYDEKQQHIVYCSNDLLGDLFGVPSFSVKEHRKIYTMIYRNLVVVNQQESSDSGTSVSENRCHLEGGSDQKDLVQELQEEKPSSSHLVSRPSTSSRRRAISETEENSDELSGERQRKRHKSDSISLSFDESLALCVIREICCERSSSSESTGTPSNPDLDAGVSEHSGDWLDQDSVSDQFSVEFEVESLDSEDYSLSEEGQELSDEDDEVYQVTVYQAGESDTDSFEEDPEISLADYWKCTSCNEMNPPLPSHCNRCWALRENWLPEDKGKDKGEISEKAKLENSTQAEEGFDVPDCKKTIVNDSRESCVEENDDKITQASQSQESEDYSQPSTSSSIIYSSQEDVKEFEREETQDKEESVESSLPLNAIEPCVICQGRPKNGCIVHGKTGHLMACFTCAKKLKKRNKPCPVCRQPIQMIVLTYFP
# HIF-2a conf = confirmation of HIF-2a inhibitors; shares compounds with HIF-2a block; 786-0 RCC cells, HIF-2a luciferase reporter luminescence, overnight; 56% of 1,800 active; inhibition, % at 18.8 µM;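 active means mean inhibition across four replicates of at least 40 percent at the single tested concentration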
# HIF-1a cs = HIF-1a inhibition counter-screen for HIF-2a hits; shares compounds with HIF-2a block; MiaPaCa-2 HIF-1a luciferase reporter, desferoxamine, overnight; inhibition, % at 18.8 µM; 72% of 1,800 active; AID 651589;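 active means mean inhibition of the reporter signal across four replicates at the single tested dose of 50% or more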
# The depositor's hits bear a star; / = not tested or not shown.
SMILES,Peg3 promoter,CF NFkB inh,TROY NFkB inh,TWEAK-Fn14 inh,KKLEB tox,HIF-2a block,CF NFkB conf,others
CCc1c(C)sc(NC(=O)c2noc(C)c2[N+](=O)[O-])c1C#N,13,-5,10,-8,-2,-5,/,
COCCOC(=O)C1=C(C)NC(SCC(=O)NC(C)(C)C)=C(C#N)C1c1ccco1 (stereo not drawn),25,11,5,10,-11,10,/,
CCc1ccccc1NC(=O)CN(C)C(=O)Cn1ncc(Cl)c(Cl)c1=O,107*,52*,11,93*,-2,98*,56*,HIF-2a conf=37;HIF-1a cs=106*
CCc1nc2ccc(C(=O)NCC3CCCCC3)cn2c1N(C)Cc1ccc(OC)cc1,13,24,4,2,-20,4,/,
CCc1noc2c1/C(=N\O)CC(c1ccccc1)C2 (stereo not drawn),-17,8,-3,11,-7,-51,/,
CN(c1ccc(OCC(=O)OCC(=O)Nc2ccc([N+](=O)[O-])cc2)cc1)S(=O)(=O)c1cccs1,-2,2,24,-20,8,9,/,
O=C(Cn1ncc(Cl)c(Cl)c1=O)NC1CCCCC1,100*,68*,32,84*,-20,86*,27,Mdm2-MdmX confirm=103*;HIF-2a conf=19;HIF-1a cs=102*
Cc1ccc(NC(=O)CN2C(=O)S/C(=C\c3ccc(-c4cccc(C(=O)O)c4C)o3)C2=O)cc1C,18,19,6,-7,-8,25,/,
C=C1C(=O)O[C@@H]2[C@H]1[C@@H](OC(=O)/C(C)=C/C)C/C(C)=C\C(=O)/C=C(\C)[C@@H]2O,111*,86*,29,67*,-4,95*,-11,Mdm2-MdmX confirm=103*;HIF-2a conf=73*;HIF-1a cs=102*
O=C(CNC(=O)C1(c2ccccc2)CC1)Nc1ccc(F)c(F)c1,16,13,-14,14,-10,1,/,
COc1ccc(N(Cc2cc(=O)[nH]c3ccccc23)C(=O)CCl)cc1,80*,75*,9,41,-33,2,71*,
COc1ccc(NC(=O)c2cccc(N3C(=O)c4cccc([N+](=O)[O-])c4C3=O)c2)cc1,-11,-15,5,1,11,8,/,
COc1nc(N)nc(CC(=O)C2CC2)n1,6,1,-32,-8,-1,2,/,
Cc1c(-c2ccccc2)oc2c(C(=O)N3CCN(c4ccc([N+](=O)[O-])cc4)CC3)cccc2c1=O,2,82*,42,75*,-20,27,82*,Mdm2-MdmX confirm=87*
COc1ccccc1NS(=O)(=O)c1cc(C(=O)N2CC(C)CC(C)C2)ccc1C (stereo not drawn),26,0,-7,-4,-4,16,/,
C=C1C(=O)C23C(O)C1CCC2C12COC3(O)C(O)C1C(C)(C)CCC2O (stereo not drawn),94*,82*,47,75*,-48,95*,70*,HIF-2a conf=94*;HIF-1a cs=105*
O=c1c([N+](=O)[O-])cn(Cc2ccccc2)c(=O)n1Cc1ccccc1,21,-24,-16,6,19,21,/,
CS(=O)(=O)c1ccc(C(=O)OCC(=O)NCc2cccs2)cc1[N+](=O)[O-],108*,90*,24,92*,-33,83*,43*,HIF-2a conf=24;HIF-1a cs=4
Cc1ccc(-n2c(SCC(=O)Nc3ccc4c5c(cccc35)CC4)nc(O)c(C)c2=O)cc1,-4,-1,3,7,-5,13,/,
COc1ccc(C(=O)Nc2ccc(O)c3c(=O)cc(-c4cccc(Cl)c4)oc23)cc1,-57,50*,9,36,-33,-46,2,
CC1CCC/C=C/C(=O)c2c(O)cc(O)cc2CC(=O)O1 (stereo not drawn),106*,82*,43,94*,-5,91*,36,Mdm2-MdmX confirm=103*;HIF-2a conf=80*;HIF-1a cs=102*
Cc1ccc(NC(=O)Cn2ncc(Cl)c(Cl)c2=O)cc1S(=O)(=O)N1CCCCC1,107*,86*,84*,86*,-10,94*,-57,Mdm2-MdmX confirm=103*;HIF-2a conf=57*;HIF-1a cs=103*
Cc1cc(C)c2nc(N3CCOCC3)c(C#N)cc2c1,-8,-24,5,-4,3,-10,/,
CCCCOc1cc(NCc2ccccc2)c2ncn(C(C)C)c2c1,10,60*,12,10,-8,1,22,
